Several values for one entry are separate records, joined by “and”; a condition that tells them apart may be missing. Equal values may be shown once. Among all 350,000 compounds or so, about 31,000 (8.9%) were called active. About 15% were inconclusive and are not listed. Calls follow the shape of the dose curve; as a rule, active = well fitted inhibition curve with a large enough effect; inconclusive = small, poorly fitted or top-dose-only effect; inactive = no such curve, though single readings can be large or run the other way. For the sample, actives were picked, then their nearest neighbours and some compounds at random. Some structures have more than one record in an assay (separate samples or runs), and their calls can disagree.
% is scaled to controls: 0 for no effect and ±100 for the full control effect; potency is read from the fitted curve at half-maximal effect.

Sequence of Histone-lysine N-methyltransferase EHMT2 (Homo sapiens) (Q96KQ7 913-1193 limits assumed): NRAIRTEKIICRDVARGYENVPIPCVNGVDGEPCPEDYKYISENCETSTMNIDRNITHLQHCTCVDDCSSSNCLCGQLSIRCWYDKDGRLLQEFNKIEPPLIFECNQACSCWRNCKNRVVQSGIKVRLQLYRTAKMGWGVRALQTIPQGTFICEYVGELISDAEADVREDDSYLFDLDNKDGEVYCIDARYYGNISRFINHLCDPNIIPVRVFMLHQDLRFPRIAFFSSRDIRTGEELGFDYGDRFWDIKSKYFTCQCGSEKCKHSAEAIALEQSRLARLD

This assay has as its target Histone-lysine N-methyltransferase EHMT2 (Homo sapiens) (UniProt Q96KQ7). Kind of assay: qHTS Assay for Inhibitors of Histone Lysine Methyltransferase G9a. Also: nearly all actives have a fitted effect of over 75% in size. To be noted: G9a H3K9 monomethylation, AlphaScreen, 2 h; series mostly up to 102 µM. From the text:
Methylated lysines, on the N-terminal tails of histone proteins serve as epigenetic markers to recruit factors that can then modify local chromatin structure to lead to functional consequences. G9a and other members of the SUV39 family of the SET domain-containing superfamily of histone lysine methyltransferases (HMT) have been identified to specifically methylate Lys9 of histone H3 (H3K9). G9a catalyzes the mono- and di-methylation of H3K9 in mammalian euchromatic regions, where the resulting H3K9me2 is indicative of transcriptional repression. […] The inhibition of G9a will result in transcriptional activation and work synergistically with DNA methyltransferase and histone deacetylase inhibitors, to kill cancer cells. This qHTS assay for identification of G9a inhibitors is a chemiluminescence based AlphaScreen (PerkinElmer). Methylation of biotinylated-histone peptide is measured through specific antibody-based detection, in conjunction with streptavidin-coated donor and anti-IgG antibody-coated acceptor beads. The method is particularly well suited for detection of inhibitors acting by the desired histone peptide competitive mechanism and is applicable to testing other HMTs. Although AlphaScreen has significant advantages with its utility in a variety of epigenetic target assays, the primary screening data provided in this deposition should be used with caution due to the prevalence of screening artifacts. An AlphaScreen counterscreen is highly recommended to be run against any putative actives to eliminate non specific artifacts. Alternatively, one can use other AlphaScreen assays in PubChem to filter out promiscuous hits. Quinn et al. A chemiluminescence-based method for identification of histone lysine methyltransferase inhibitors. Mol Biosyst 6(5): 782-8. 2010. PMID: 20567762 [2] Baell,Holloway. New substructure filters for removal of pan assay interference compounds (PAINS) from screening libraries and for their exclusion in bioassays. J Med Chem. 53(7):2719-40. 2010. PMID: 20131845 NIH Molecular Libraries Probe Production Network [MLPCN] NIH Chemical Genomics Center [NCGC] Structural Genomics Consortium (SGC) NIH Grant: 5U54 MH084681-02
To each well of a 1,536w plate, 2ul of HMT enzyme (final 20nM) were added, using a nanoliter dispenser. The G9a- and GLP-inhibitor BIX-01294 (CID: 25150857) are used as an intraplate control, with a 16-point titration in duplicate. A Kalypsys pin-tool transferred 23nl of library compound solution in DMSO to each well. Following a 15 min incubation of enzyme with compounds at room temperature, 1ul mixture of b-H3K9 peptide substrate (final 500nM) and SAM cofactor (final 20uM) were added. Reactions were allowed to proceed at room temperature for 2 hours. Methylated b-H3K9 peptide product was detected with 0.5 ug/mL rabbit polyclonal anti-monomethyl histone H3K9 antibody (Abcam Inc., Cambridge, MA) and 20 ug/mL each streptavidin-coated donor and anti-rabbit IgG acceptor AlphaScreen beads. Antibody and beads were added in a 1ul dispense, for a final volume of 4ul, and plates were incubated, protected from the light, for 10 min at room temperature. Microplates were then read on an EnVision multilabel plate reader using the 1,536 plate HTS AlphaScreen aperture (excitation time 80 ms, measurement time 240 ms).
(In general: qHTS replaces the single test concentration by a dilution series.)
For `CCOC(=O)C(NS(=O)(=O)c1ccc(C)cc1)(C(F)(F)F)P(=O)(OCC(C)C)OCC(C)C` (stereo unspecified), the Potency is 7.08 µM (active).
For the compound `CN(C)CC1CCCCC1=O` (stereo unspecified), the activity, negative = inhibition entry is “inactive”.
In the case of `CCOC(=O)C(O)(c1ccc(NC(=O)c2ccco2)c(OC)c1)C(F)(F)F` (stereo unspecified), the activity, negative = inhibition was -45.5% [at 2.33 µM] (inactive).
On the same count and under the same terms, next, `CC[C@]1(C)CC(=O)NC1=O`: -2.16% [at 12.7 µM] (inactive).
The same measure, in the same setting: the result for `Clc1cccc(Cl)c1Cl` reads 8.54% [at 0.501 µM] (inactive).
The same measure, in the same setting: the result for `CCOC(=O)c1c(-c2ccccc2)oc2ccc(OC(=O)N(C)C)cc12` reads 6.28% [at 12.7 µM] (inactive).
`O=C(Nc1cccc(OC(=O)N2CCCCC2)c1)N1CCOCC1`: the activity, negative = inhibition entry is “inactive”.
For the compound `CNCC[C@H](Oc1ccc(C(F)(F)F)cc1)c1ccccc1`, the activity, negative = inhibition was 4.7% [at 21.5 µM] (inactive) and 32.2% [at 12.7 µM] (inactive).
Same read-out and setting: next, `c1ccc(CCCCN2CCC(c3ccccc3)CC2)cc1`: 9.12% [at 59 µM] (inactive); `NC(=O)Nc1cccc(C(F)(F)F)c1`: 2.76% [at 59 µM] (inactive); `CCc1nc2ccccc2c(=O)n1-c1cccc(OC)c1`: “inactive”.
On the same count and under the same terms, next, `COc1cccc(N2C(=O)NC(=O)/C(=C\c3cn(C)c4ccccc34)C2=O)c1`: “inactive”.
On to `C[C@H]1CC[C@@]2(NC1)O[C@@H]1C[C@H]3[C@@H]4CC=C5C[C@@H](O)CC[C@]5(C)[C@@H]4CC[C@]3(C)[C@@H]1[C@@H]2C`, for which the activity, negative = inhibition is 18.8% [at 21.5 µM] (inactive).
With `COCCNC(=O)CN1C2CCC1CC(O)(c1cccnc1)C2` (stereo unspecified), the activity, negative = inhibition entry is “inactive”.
Consider `O=C1c2ccccc2NC(c2ccccc2O)N1NS(=O)(=O)c1ccccc1` (stereo unspecified), for which the activity, negative = inhibition entry is “inactive”.
For `COc1ccc(Br)cc1CNCCc1cccc(Cl)c1`, the Potency was 20 µM (active).
On the same count and under the same terms, next, `CC1=CC(=Cc2sc3ccccc3[n+]2C)C=C(C)O1`: 50.1 µM (active).
In the case of `CC12CN3CC(C)(CN(C1)C3c1cccs1)C2` (stereo unspecified), the activity, negative = inhibition result is “inactive”.
On the same count and under the same terms, the result for `Cc1cc(C)cc(NC(=S)NC2CC3CCCC(C2)N3Cc2cccs2)c1` (stereo unspecified) reads “inactive”; that for `Cn1c(O)c(C=NCCN2CCNCC2)c(=O)n(C)c1=O`, “inactive”.
Still for that read-out and setting: next, `Cc1ccc(C(C)C)c(OCC(=O)N2CCN(CC(=O)N3CCOCC3)CC2)c1`: 28.3% [at 12.7 µM] (inactive); `CCOC(=O)C(O)(c1ccc(N)c(OC)c1)C(F)(F)F` (stereo unspecified): -7.69% [at 2.33 µM] (inactive); `CN(C)C(=O)Oc1ccc(NC(=O)N2CCOCC2)cc1`: “inactive”.
The same measure, in the same setting: the result for `CCCCC/C=C\C/C=C\C/C=C\CCCCCCC(=O)NCCO` reads “inactive”.
On to `c1ccc(CCNC2CCCCCC2)cc1`, for which the Potency is 7.08 µM (active).
Turning to `COc1c(O)ccc2c1-c1c3c(cc4c1C(C2)N(C)CC4)OCO3` (stereo unspecified), the Potency was 39.8 µM (active).
Still for that read-out and setting: the result for `CN(C)c1nc(N(C)C)nc(N(C#N)CCCl)n1` reads 39.8 µM (active).
Take `Cc1cc(=O)oc2c(C)c(OCC(=O)N3CCN(Cc4ccc5c(c4)OCO5)CC3)ccc12`: the activity, negative = inhibition result is “inactive”.
Turning to `Cc1ncsc1CCCl`, the Potency result is “inactive and 23.8 µM (active)”.
Regarding `Cc1ccnc(-n2c(C)cc(/C=C3\C(=O)NC(=S)N(C)C3=O)c2C)c1`, the Potency is 6.31 µM (active).
On to `CC(c1ccccc1)(c1ccccc1)c1ccncc1`, for which the activity, negative = inhibition result is “inactive”.
As to `Cc1cccc(-n2c(O)c(/C=N/N3CCOCC3)c(=O)[nH]c2=S)c1`, the Potency was 22.4 µM (active).
Still for that read-out and setting: next, `CN1CCc2nc(SC(C(=O)O)c3ccccc3)c(C#N)c(-c3cccs3)c2C1` (stereo unspecified): 31.6 µM (active).
Take `CCCCCCCCCCCCn1ccc(=N)cc1`: the activity, negative = inhibition entry was “inactive”.
Take `O=C(NC(c1ccc(Cl)cc1)P(=O)(Oc1ccccc1)Oc1ccccc1)OCc1ccccc1` (stereo unspecified): the activity, negative = inhibition result is “inactive”.
Regarding `CC(C)c1ccc(OCC(=O)N2CCCN(C)CC2)cc1`, the activity, negative = inhibition result is “inactive”.
On to `COC(=O)C1=C(c2ccc(F)cc2OCc2ccccc2)C[C@@H]2CC[C@H]1N2C(=O)NCc1ccc(OC)c(OC)c1`, for which the activity, negative = inhibition is -8.71% [at 0.501 µM] (inactive).
Still for that read-out and setting: the result for `O=Cc1cn(Cc2ccc(F)cc2Cl)c2ccccc12` reads “inactive”.
In the case of `CCN1C(=O)C(=Cc2c(C)n(CC(=O)NCC3CCCO3)c3ccccc23)C(=O)N(CC)C1=S` (stereo unspecified), the Potency is 39.8 µM (active).
In the case of `C[C@]12CC[C@H](O)C[C@@H]1CC[C@H]1[C@H]2CC[C@]2(C)C(=O)CC[C@@H]12`, the activity, negative = inhibition is 13.5% [at 21.5 µM] (inactive) and 22.6% [at 21.5 µM] (inactive) and 16.7% [at 21.5 µM] (inactive).
Still for that read-out and setting: next, `CC[N+]1(C)CCCC(OC(=O)C(O)(c2ccccc2)c2ccccc2)C1` (stereo unspecified): “inactive”; `Clc1ccc2nc3c(c(-c4ccccc4)c2c1)CNCC3`: “inactive”.
`CCCn1c(C(=O)c2ccccc2OC)nc2ccccc21`: the activity, negative = inhibition result is “inactive”.
Still for that read-out and setting: next, `CC(C)(C)[C@]1(O)C[C@@H]2OC(=O)C[C@@]23C(=O)O[C@@H]2OC(=O)[C@H](O)[C@]213`: “inactive”; `c1cncc(CNCCc2c[nH]c3ccccc23)c1`: “inactive”; `CCC(C)C(=O)O[C@@H]1C[C@@]2(C)C(c3ccoc3)OC(=O)CC23OC2(C)O[C@@]14[C@@]1(C)C(CC(=O)OC)C5(C)CC1(O)C(O)(C5OC(=O)C1(C)OC1C)C(OC(C)=O)[C@@]34O2` (stereo partly specified): -36.9% [at 2.33 µM] (inactive).
